# Experimental data reported in PubChem BioAssay (EPA / NIEHS).
# Inconclusive results are not listed. Activity calls are given as the source filed them. Rule for the calls, unless noted: active = hit-call score of the fitted dose curve at least 0.9, where 1 is the maximum; inconclusive = response in the unintended direction; inactive = score below 0.9.
# Read-out: Interleukin-8 (IL8), CXCL8 (gene 3576)
# Assay: BSK_SAg_IL8: BioMAP Diversity Plus: SAg Assay for Interleukin-8 (IL8) Biomarker Activity (AID 2283094; active = hit-call score of the fitted dose curve at least 0.9, where 1 is the maximum; inactive = score below 0.9)
# Conditions: primary human HUVEC with PBMC; actives raise or lower the signal
# Method in brief: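 Chemicals were dosed onto a human endothelial–PBMC co-culture, and IL-8 was quantified by ELISA after 24 h. Both increases and decreases were fitted relative to DMSO.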
row,SMILES,outcome
1,CCCCCCCCCCC1CO1 (stereo not given),inactive
2,Cc1cccnc1,inactive
3,CC(C)CC(=O)CC(C)CC(C)C (stereo not given),inactive
4,CN(C)CCC(c1ccc(Cl)cc1)c1ccccn1 (stereo not given),inactive

# Read-out: not listed separately
# Assay: BSK_SAg_Proliferation: Cell Proliferation Assessment in the BioMAP Diversity Plus: SAg Assay (AID 2283095; active = hit-call score of the fitted dose curve at least 0.9, where 1 is the maximum; inactive = score below 0.9;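 note: relative cell number as total protein by SRB absorbance in sub-confluent culture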)
# Conditions: primary human HUVEC with PBMC
# Method in brief: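 Absorbance of sulforhodamine B at 560 nm reports total protein in a human vascular endothelial/PBMC co-culture after 96 h chemical exposure. Gain or loss of signal is fitted in both directions against DMSO.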
SMILES,AC50,outcome
CCCCCCCCCCC1CO1 (stereo not given),32.5 µM (active),–
Cc1cccnc1,–,inactive
CC(C)CC(=O)CC(C)CC(C)C (stereo not given),–,inactive
CN(C)CCC(c1ccc(Cl)cc1)c1ccccn1 (stereo not given),–,inactive

# Read-out: not listed separately
# Assay: BSK_SAg_SRB: Viability Assessment in the BioMAP Diversity Plus: SAg Assay (AID 2283096; active = hit-call score of the fitted dose curve at least 0.9, where 1 is the maximum; inactive = score below 0.9;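 note: cells read one day after compound addition; hits may be either gain or loss of signal compared with DMSO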)
# Conditions: primary human HUVEC with PBMC
# Method in brief: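 SRB absorbance at 560 nm served as the viability read-out. Cells (HUVEC plus peripheral blood mononuclear cells) were TCA-fixed and stained 24 h post-dosing; activity fitted in both directions against DMSO controls.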
row,SMILES,outcome
1,CCCCCCCCCCC1CO1 (stereo not given),inactive
2,Cc1cccnc1,inactive
3,CC(C)CC(=O)CC(C)CC(C)C (stereo not given),inactive
4,CN(C)CCC(c1ccc(Cl)cc1)c1ccccn1 (stereo not given),inactive

# Biological target: human Ephrin type-A Receptor 1 (EphA1), EPHA1 (gene 2041) (UniProt P21709)
# Assay: NVS_ENZ_hEphA1: NovaScreen (NVS) Enzymatic Assay for human Ephrin type-A Receptor 1 (EphA1) (AID 2283158);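 note: activity is signal loss versus DMSO meaning EphA1 kinase inhibition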
# Conditions: not given
# Method in brief: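 Recombinant kinase, fluorescent substrate, mobility-shift separation, fluorescence read at 1 h. Single-point duplicates at 25 uM; hits (e.g., ≥30% inhibition) run singleton concentration-response, max 50 uM. DMSO = negative control/baseline.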
# Sequence of human Ephrin type-A Receptor 1 (EphA1), EPHA1 (gene 2041) (P21709 whole entry, looked up): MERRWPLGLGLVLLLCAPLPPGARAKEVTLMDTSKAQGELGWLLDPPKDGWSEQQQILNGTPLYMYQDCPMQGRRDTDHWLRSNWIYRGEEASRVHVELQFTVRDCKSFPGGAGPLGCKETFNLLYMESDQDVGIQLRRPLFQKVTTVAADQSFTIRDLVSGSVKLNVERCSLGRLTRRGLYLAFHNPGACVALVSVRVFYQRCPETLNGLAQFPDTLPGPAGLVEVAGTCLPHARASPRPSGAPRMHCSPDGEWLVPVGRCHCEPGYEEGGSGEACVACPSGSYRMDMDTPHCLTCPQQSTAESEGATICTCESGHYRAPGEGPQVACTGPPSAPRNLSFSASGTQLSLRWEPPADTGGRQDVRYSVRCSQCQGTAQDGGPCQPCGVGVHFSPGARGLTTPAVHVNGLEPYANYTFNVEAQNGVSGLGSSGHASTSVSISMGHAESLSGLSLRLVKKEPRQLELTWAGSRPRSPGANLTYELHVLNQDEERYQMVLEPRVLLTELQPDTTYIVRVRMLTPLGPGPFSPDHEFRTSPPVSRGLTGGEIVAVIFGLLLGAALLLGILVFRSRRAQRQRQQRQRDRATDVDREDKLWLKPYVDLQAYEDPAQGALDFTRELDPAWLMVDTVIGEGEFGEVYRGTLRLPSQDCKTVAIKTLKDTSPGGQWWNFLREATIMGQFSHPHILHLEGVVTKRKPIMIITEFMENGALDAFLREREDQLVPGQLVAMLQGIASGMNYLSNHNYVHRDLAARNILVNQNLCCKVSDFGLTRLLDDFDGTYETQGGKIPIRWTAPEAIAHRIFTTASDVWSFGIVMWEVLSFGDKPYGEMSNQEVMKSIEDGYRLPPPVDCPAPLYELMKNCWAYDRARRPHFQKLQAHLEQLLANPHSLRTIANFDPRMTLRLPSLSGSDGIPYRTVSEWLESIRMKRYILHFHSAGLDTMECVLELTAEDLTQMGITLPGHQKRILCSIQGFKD
SMILES,AC50,outcome
Clc1ccccn1,9.99 µM (active),–
Cc1ccccc1S(N)(=O)=O,–,inactive
CCCOCCC,–,inactive
COc1ccccc1OCC(O)CO (stereo not given),–,inactive

# Biological target: human Phosphodiesterase 10 (PDE10), PDE10A (gene 10846) (UniProt Q9Y233)
# Assay: NVS_ENZ_hPDE10: NovaScreen (NVS) Enzymatic Assay for human Phosphodiesterase 10 (PDE10) (AID 2283195)
# Conditions: not given
# Method in brief: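 Fluorescence readout after mobility-shift separation of substrate and product, 1 h reaction with recombinant human enzyme. Single-concentration duplicates at 25 uM, then concentration-response up to 50 uM for chemicals reaching threshold; DMSO baseline.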
# Sequence of human Phosphodiesterase 10 (PDE10), PDE10A (gene 10846) (Q9Y233 whole entry, looked up): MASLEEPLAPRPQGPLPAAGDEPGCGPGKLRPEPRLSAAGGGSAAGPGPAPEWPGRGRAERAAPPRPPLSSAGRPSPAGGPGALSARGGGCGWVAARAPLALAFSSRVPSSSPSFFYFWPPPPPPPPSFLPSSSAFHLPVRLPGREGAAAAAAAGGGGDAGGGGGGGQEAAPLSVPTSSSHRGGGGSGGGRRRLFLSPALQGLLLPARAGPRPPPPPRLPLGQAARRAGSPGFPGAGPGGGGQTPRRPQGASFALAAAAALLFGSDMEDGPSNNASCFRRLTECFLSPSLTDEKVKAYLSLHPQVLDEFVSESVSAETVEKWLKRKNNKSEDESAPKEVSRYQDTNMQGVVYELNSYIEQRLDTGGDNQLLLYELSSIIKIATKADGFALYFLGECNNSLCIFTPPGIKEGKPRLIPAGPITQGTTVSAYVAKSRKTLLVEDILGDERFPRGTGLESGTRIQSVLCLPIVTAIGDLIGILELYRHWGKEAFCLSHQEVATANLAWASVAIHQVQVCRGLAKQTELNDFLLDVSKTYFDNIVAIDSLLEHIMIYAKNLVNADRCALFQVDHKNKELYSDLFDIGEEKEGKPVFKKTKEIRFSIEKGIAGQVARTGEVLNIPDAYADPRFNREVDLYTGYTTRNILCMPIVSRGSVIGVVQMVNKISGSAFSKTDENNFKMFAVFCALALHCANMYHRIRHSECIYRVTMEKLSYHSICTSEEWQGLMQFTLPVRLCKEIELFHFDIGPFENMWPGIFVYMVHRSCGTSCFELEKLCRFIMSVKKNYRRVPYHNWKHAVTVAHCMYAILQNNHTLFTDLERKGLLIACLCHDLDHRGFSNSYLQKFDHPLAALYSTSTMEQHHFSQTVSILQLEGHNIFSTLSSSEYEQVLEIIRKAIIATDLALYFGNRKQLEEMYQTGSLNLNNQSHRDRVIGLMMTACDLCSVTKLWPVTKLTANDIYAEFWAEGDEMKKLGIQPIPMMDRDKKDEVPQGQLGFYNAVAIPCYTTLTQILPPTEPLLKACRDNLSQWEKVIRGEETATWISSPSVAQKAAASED
SMILES,outcome,AC50
CC(C)CC(=O)O,inactive,–
CC(C)CC(=O)CC(C)CC(C)C (stereo not given),inactive,–
CCCOCCC,inactive,–
COc1ccccc1OCC(O)CO (stereo not given),–,25 µM (active)

# Biological target: human Phosphoinositide 3-kinase alpha (PI3Ka), PIK3CA (gene 5290) (UniProt P42336)
# Assay: NVS_ENZ_hPI3Ka: NovaScreen (NVS) Enzymatic Assay for human Phosphoinositide 3-kinase alpha (PI3Ka) (AID 2283196)
# Conditions: not given
# Method in brief: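 Enzyme activity as fluorescence after mobility-shift separation of substrate and product, 1 h reaction, recombinant human PI3Kα; concentration-response to 50 uM max for chemicals passing a 25 uM duplicate screen.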
# Sequence of human Phosphoinositide 3-kinase alpha (PI3Ka), PIK3CA (gene 5290) (P42336 whole entry, looked up): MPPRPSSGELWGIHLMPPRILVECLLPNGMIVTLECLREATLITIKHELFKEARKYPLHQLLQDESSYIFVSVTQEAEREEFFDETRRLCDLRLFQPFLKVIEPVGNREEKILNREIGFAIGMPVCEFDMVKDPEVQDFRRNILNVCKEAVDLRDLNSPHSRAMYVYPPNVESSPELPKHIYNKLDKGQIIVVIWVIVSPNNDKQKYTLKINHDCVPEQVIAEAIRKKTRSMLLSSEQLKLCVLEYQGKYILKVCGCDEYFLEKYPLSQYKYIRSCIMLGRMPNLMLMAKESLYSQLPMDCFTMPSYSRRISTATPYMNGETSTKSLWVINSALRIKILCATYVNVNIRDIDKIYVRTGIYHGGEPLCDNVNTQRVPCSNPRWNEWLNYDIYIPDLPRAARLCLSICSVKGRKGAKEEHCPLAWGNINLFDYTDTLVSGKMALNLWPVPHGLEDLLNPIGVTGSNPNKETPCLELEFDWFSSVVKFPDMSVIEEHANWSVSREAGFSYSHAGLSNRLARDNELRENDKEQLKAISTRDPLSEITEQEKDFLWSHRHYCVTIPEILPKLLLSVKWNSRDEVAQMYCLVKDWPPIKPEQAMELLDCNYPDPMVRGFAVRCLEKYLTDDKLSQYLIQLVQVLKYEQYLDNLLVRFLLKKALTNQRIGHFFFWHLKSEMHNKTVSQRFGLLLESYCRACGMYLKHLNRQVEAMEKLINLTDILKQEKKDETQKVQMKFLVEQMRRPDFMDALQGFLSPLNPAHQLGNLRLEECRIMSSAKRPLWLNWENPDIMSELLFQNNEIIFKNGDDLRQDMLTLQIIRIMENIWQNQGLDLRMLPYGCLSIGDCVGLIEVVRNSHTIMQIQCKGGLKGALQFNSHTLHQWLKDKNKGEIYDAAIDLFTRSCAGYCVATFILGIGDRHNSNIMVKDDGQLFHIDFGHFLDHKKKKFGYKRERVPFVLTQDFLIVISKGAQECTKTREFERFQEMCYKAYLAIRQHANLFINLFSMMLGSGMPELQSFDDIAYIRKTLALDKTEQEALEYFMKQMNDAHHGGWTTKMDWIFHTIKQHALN
SMILES,AC50,outcome
CC1(C)S[C@@H]2[C@H](NC(=O)[C@H](N)c3ccccc3)C(=O)N2[C@H]1C(=O)O,12.5 µM (active),–
Cc1ccccc1S(N)(=O)=O,–,inactive
CCCOCCC,–,inactive

# Biological target: Estrogen receptor beta (Homo sapiens) (UniProt Q92731)
# Assay: OT_ER_ERbERb_0480: Odyssey Thera (OT) 8-hour HEK293T Protein-Complementation Assay for Estrogen Receptor-beta/-beta Homodimer (AID 2283357);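 note: active means signal gain over DMSO baseline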
# Conditions: not given
# Method in brief: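 ER-beta LBD homodimer PCA stably expressed in HEK293T; 8 h compound exposure, then formaldehyde fixation and Draq5 staining. Gain in nuclear/cytoplasmic fluorescence intensity versus DMSO vehicle, read on laser scanning cytometer.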
# Sequence of Estrogen receptor beta (Homo sapiens) (Q92731 whole entry, looked up): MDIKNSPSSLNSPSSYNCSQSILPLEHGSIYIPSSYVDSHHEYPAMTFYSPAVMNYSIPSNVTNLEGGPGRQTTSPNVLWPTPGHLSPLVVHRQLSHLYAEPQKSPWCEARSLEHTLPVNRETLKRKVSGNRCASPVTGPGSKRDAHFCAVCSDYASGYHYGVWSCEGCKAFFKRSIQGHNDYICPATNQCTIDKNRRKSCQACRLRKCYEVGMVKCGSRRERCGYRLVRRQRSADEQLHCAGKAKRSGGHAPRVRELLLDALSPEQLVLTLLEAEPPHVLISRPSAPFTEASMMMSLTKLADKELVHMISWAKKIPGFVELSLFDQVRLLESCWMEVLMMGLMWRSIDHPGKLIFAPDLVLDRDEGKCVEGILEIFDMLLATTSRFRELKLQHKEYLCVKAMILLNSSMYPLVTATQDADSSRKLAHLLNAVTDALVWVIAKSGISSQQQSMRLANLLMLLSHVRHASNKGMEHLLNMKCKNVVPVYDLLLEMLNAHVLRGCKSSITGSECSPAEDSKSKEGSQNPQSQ
SMILES,outcome,AC50
Cc1cc(C)c(S(=O)(=O)O)cc1N=Nc1cc(S(=O)(=O)O)c2ccccc2c1O,inactive,–
C[Si](C)(C)O[Si](C)(C)O[Si](C)(C)C,inactive,–
Cc1cc(O)cc(C)c1Cl,–,25 µM (active)
Cc1cccnc1,inactive,–

# Biological target: Peroxisome proliferator-activated receptor gamma (Homo sapiens) (UniProt P37231)
# Assay: NVS_NR_hPPARg: NovaScreen (NVS) Nuclear Receptor Binding Assay for human Peroxisome Proliferator-activated Receptor gamma (PPARg) (AID 2283370)
# Conditions: not given
# Method in brief: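 FP read-out, 2 h post-dose, cell-free extracted receptor protein. Signal loss vs DMSO negative control = binding activity. Single-conc duplicate HTS at 25 uM; concentration-response follow-up for actives.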
# Sequence of Peroxisome proliferator-activated receptor gamma (Homo sapiens) (P37231 whole entry, looked up): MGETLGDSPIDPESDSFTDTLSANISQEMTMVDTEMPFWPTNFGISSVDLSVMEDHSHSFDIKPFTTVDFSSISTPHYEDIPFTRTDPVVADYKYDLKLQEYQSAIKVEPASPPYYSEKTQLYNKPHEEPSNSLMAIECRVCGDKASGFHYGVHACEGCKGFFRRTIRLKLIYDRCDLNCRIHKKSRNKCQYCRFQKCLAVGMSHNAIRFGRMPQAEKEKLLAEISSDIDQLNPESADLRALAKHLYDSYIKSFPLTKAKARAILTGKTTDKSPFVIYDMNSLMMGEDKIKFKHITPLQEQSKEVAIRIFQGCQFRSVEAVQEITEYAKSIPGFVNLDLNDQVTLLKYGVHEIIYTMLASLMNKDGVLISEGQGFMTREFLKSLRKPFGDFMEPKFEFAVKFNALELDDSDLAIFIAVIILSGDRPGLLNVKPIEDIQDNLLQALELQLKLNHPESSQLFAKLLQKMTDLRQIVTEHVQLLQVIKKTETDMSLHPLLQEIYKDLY
row,SMILES,outcome
1,Cc1cc(C)c(S(=O)(=O)O)cc1N=Nc1cc(S(=O)(=O)O)c2ccccc2c1O,inactive
2,Cc1cccnc1,inactive
3,F[B-](F)(F)F,inactive

# Biological target: Estrogen receptor beta (Homo sapiens) (UniProt Q92731)
# Assay: OT_ER_ERbERb_1440: Odyssey Thera (OT) 24-hour HEK293T Protein-Complementation Assay for Estrogen Receptor-beta/-beta Homodimer (AID 2283380);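 note: scored as signal increase over DMSO baseline for both agonists and antagonists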
# Conditions: not given
# Method in brief: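 Fluorescence increase, nuclear for agonists or whole-cell for antagonists, relative to DMSO vehicle, quantified by laser scanning cytometer after fixation and Draq5 staining. Readout from 24 h treatment of HEK293T cells carrying complementation-paired ER beta LBD (aa 310-547).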
SMILES,outcome,AC50
Cc1cc(C)c(S(=O)(=O)O)cc1N=Nc1cc(S(=O)(=O)O)c2ccccc2c1O,inactive,–
C[Si](C)(C)O[Si](C)(C)O[Si](C)(C)C,inactive,–
Cc1cc(O)cc(C)c1Cl,–,31.6 µM (active)
Cc1cccnc1,inactive,–

# Biological target: Retinoic acid receptor RXR-alpha (Homo sapiens) (UniProt P19793)
# Assay: OT_NURR1_NURR1RXRa_1440: Odyssey Thera (OT) 24-hour HEK293T Protein Complementation Assay for Nurr1/retinoid X receptor (RXR) (AID 2283386)
# Conditions: not given
# Method in brief: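 Steps: fragment-tagged Nurr1 and RXRα expressed in HEK293T; compounds added; after 24 h, complemented reporter quantified by fluorescence intensity; signal increase over DMSO fitted as the single endpoint.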
# Sequence of Retinoic acid receptor RXR-alpha (Homo sapiens) (P19793 whole entry, looked up): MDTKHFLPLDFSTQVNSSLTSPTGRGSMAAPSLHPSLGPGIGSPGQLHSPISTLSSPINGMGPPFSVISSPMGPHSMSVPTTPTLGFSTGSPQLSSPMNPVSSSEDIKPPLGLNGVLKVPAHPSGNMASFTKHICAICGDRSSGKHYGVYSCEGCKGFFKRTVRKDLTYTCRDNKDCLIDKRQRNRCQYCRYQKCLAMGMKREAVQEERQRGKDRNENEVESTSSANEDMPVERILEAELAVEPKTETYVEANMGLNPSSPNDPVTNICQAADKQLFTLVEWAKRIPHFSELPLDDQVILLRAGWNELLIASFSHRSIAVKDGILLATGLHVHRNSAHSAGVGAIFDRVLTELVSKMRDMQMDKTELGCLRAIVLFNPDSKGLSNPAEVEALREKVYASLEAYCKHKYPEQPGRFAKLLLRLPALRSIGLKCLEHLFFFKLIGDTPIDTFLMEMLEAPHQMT
row,SMILES,outcome
1,Cc1cc(C)c(S(=O)(=O)O)cc1N=Nc1cc(S(=O)(=O)O)c2ccccc2c1O,inactive
2,C[Si](C)(C)O[Si](C)(C)O[Si](C)(C)C,inactive
3,Cc1cc(O)cc(C)c1Cl,inactive
4,Cc1cccnc1,inactive
5,F[B-](F)(F)F,inactive

# Biological target: Peroxisome proliferator-activated receptor gamma (Homo sapiens) (UniProt P37231)
# Assay: OT_PPARg_PPARgSRC1_0480: Odyssey Thera (OT) 8-hour Protein-Complementation Assay for Peroxisome Proliferator-activated Receptor Gamma / SRC-1 Co-activator (AID 2283387);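 note: nuclear to cytoplasmic split Venus YFP fluorescence ratio reporting PPARg SRC-1 interaction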
# Conditions: not given
# Method in brief: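 Protein-fragment complementation of split Venus YFP reports PPARg/SRC-1 interaction in HEK293T (transfected 48 h before treatment), exposed 8 h. Readout: N/C fluorescence ratio at 488 nm from imaging, Draq5 for segmentation, positive fit relative to DMSO.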
row,SMILES,outcome
1,Cc1cc(C)c(S(=O)(=O)O)cc1N=Nc1cc(S(=O)(=O)O)c2ccccc2c1O,inactive
2,CC1=NN(c2cc(Cl)c(S(=O)(=O)O)cc2Cl)C(=O)C1N=Nc1ccc(S(=O)(=O)O)cc1 (stereo not given),inactive
3,C[Si](C)(C)O[Si](C)(C)O[Si](C)(C)C,inactive
4,Cc1cc(O)cc(C)c1Cl,inactive
5,Cc1cccnc1,inactive
6,F[B-](F)(F)F,inactive
